Consider 40 compounds from PubChem BioAssay (Tox21).

Inconclusive results are not listed. Where a call stands in place of a potency, no number is given. Values without a mark were called inactive. Active and inactive are the calls of the source. Calls follow the shape of the dose curve; as a rule, active = well fitted cell-killing curve with a large enough effect in the repeat runs; inconclusive = weak or mixed curves, or effect the other way; inactive = no such curve, though single readings can be large or run the other way.

The assay is described as follows: qHTS assay for small molecule activators of the heat shock response signaling pathway - cell viability counter screen (AID 743209). Also: nearly all actives have a fitted effect of over 50% in size. Particulars: HSE-bla HeLa viability, CellTiter-Glo luminescence, 5 h; series mostly up to 62.6 µM. The source says: U.S. Tox21 Program National Center for Advancing Translational Sciences [NCATS] NIH Chemical Genomics Center [NCGC] U.S. Environmental Protection Agency [EPA] National Institutes of Environmental Health Sciences [NIEHS] National Toxicology Program [NTP] U.S. Food and Drug Administration [FDA] Tox21 Assay Overview: Various chemicals, environmental and physiological stress conditions may lead to the activation of heat shock response/ unfolded protein response (HSR/UPR). There are three heat shock transcription factors (HSFs) (HSF-1, -2, and -4) mediating transcriptional regulation of the human HSR. To identify the compounds that activate HSR signaling, HSE-bla HeLa cell line (Invitrogen, Carlsbad, CA, USA) containing a beta-lactamase reporter gene under the control of the heat shock response elements was used to screen Tox21 10K compound library. The cytotoxicity of the Tox21 compound library against the HSE-bla HeLa cell line was tested in parallel by measuring the cell viability using CellTiter-Glo assay (Promega, Madison, WI) in the same wells.
Tox21 Assay Protocol Summary: The CellSensor HSE-bla HeLa cells (Invitrogen, Carlsbad, CA, USA) were dispensed at 1500 cells/6uL/well into 1536-well black wall/clear bottom plates using a Multidrop combi (Thermo Fisher Scientific, Waltham, MA) dispenser. After the assay plates were incubated at 37 C and 5% CO2 overnight, 23 nL of compounds dissolved in DMSO, positive controls or DMSO only was transferred to the assay plate by a Pintool station (Kalypsys, San Diego, CA). The plates were incubated at 37 C for 5 h. After 1 uL of LiveBLAzerTM B/G FRET substrate was added using a Flying Reagent Dispenser (FRD, Beckman Coulter, Indianapolis, IN, USA), the plates were incubated at room temperature for 2.5 h, and fluorescence intensity was measured by an Envision plate reader (PerkinElmer, Shelton, CT). For cell viability readout that measures cytotoxicity, 3 ul/well of CellTiter-Glo reagent was added into the assay plates using a FRD. After 30 min incubation at room temperature, the luminescence intensity in the plates was measured using a ViewLux (PerkinElmer) plate reader.
In general terms: Quantitative high-throughput screening tests each substance at several concentrations.
As to `N=C(N)N1CCc2ccccc2C1`, the activity change, negative = cytotoxicity was 14.1% [at 5.95 µM].
As for `Cc1ccc(NC(N)=O)cc1`, the Potency entry was “inactive”.
As to `CCCCS`, the Potency entry is “inactive”.
For `CCCCCC(=O)CC`, the Potency result was “inactive”.
As to `CC(=O)Oc1ccc(C(C)=O)cc1`, the Potency entry was “inactive”.
As to `CCCCCCCCCCCBr`, the Potency result is “inactive”.
`C/C(Cl)=C/CCl`: the Potency result was “inactive”.
With `O=c1[nH]c(=O)c2cn[nH]c2[nH]1`, the Potency entry is “inactive”.
Still for that read-out and setting: next, `CCCCCCCCCCCCCC(=O)OCC`: “inactive”; `C=CC(=O)OCC[N+](C)(C)C`: “inactive”; `COc1cc2nc(N3CCN(C(=O)C4CCCO4)CC3)nc(N)c2cc1OC` (stereo not given): “inactive”.
The same measure, in the same setting: next, `Cc1cc(=O)oc2cc(O[C@@H]3SC[C@@H](O)[C@H](O)[C@H]3O)ccc12`: “inactive”.
For `CN(C)c1cc(NC(=O)CNC(C)(C)C)c(O)c2c1C[C@H]1C[C@H]3[C@H](N(C)C)C(=O)C(C(N)=O)=C(O)[C@@]3(O)C(=O)C1=C2O`, the Potency entry was “inactive”.
As to `COc1cc(C(=O)NC2CCCNC2)cc(OC)c1OC` (stereo not given), the Potency result was “inactive”.
As to `CCCCCCCCCCCC(C)=O`, the Potency result is “inactive”.
As for `CCCCCCCOC(C)=O`, the Potency entry is “inactive”.
Regarding `CC(=O)c1c(C)cc(C(C)(C)C)cc1C`, the Potency entry was “inactive”.
Consider `CN(C)CCc1c[nH]c2ccc(C[C@H]3COC(=O)N3)cc12`, for which the Potency result was “inactive”.
With `CC(C)C(C)C`, the Potency entry was “inactive”.
`O=Cc1ccc(C(=O)O)cc1`: the Potency result was “inactive”.
As to `CCNC(=O)C(C)OC(=O)Nc1ccccc1` (stereo not given), the Potency result was “inactive”.
Turning to `CC(C)(C)C(=O)CC(=O)C(C)(C)C`, the Potency entry was “inactive”.
Same read-out and setting: as for `COC(=O)C(c1ccccc1Cl)N1CCc2sccc2C1` (stereo not given), the entry is “inactive”.
As for `CCC(=O)OCCOc1ccccc1`, the Potency entry is “inactive”.
On the same count and under the same terms, as for `Clc1cc(Cl)c(Cl)c(Cl)c1Cl`, the entry is “inactive”.
As to `CCN(CC)CC`, the Potency entry is “inactive”.
Consider `CCCOc1ccc(C(=O)OCCN(CC)CC)cc1N`, for which the Potency result is “inactive”.
Take `O=C1CC2(CCCC2)CC(=O)N1CCNCC1COc2ccccc2O1` (stereo not given): the Potency entry is “inactive”.
Regarding `CC(C)(Sc1cc(C(C)(C)C)c(O)c(C(C)(C)C)c1)Sc1cc(C(C)(C)C)c(O)c(C(C)(C)C)c1`, the Potency entry is “inactive”.
For the compound `CCCCCCCCCCCCCCCCN(C)C`, the activity change, negative = cytotoxicity is -2.6% [at 5.95 µM].
With `NNC(=O)CCCCC(=O)NN`, the Potency result was “inactive”.
As to `O=C(O)CCCCCCCCCC(=O)O`, the Potency entry was “inactive”.
For the compound `BrCCOc1ccccc1`, the Potency entry was “inactive”.
The same measure, in the same setting: next, `CCCC(=O)OC`: “inactive”; `CN1C(CCl)Nc2cc(Cl)c(S(N)(=O)=O)cc2S1(=O)=O` (stereo not given): “inactive”; `O=C(O)/C=C(\CC(=O)O)C(=O)O`: “inactive”.
Same read-out and setting: as for `CC/C=C\CCCCCCCCCCOC(C)=O`, the entry is “inactive”.
In the case of `Cc1ccc(Br)cc1`, the Potency entry is “inactive”.
In the case of `C=CC(=O)CC`, the Potency result is “inactive”.
As to `CCCCCCC(=O)c1ccccc1`, the Potency entry was “inactive”.
